Assay results reported in PubChem BioAssay (EPA / NIEHS).
Results filed as inconclusive are left out. Calls of active or inactive are those of the source. How the source made its calls: active means hit-call score of the fitted dose curve at least 0.9, where 1 is the maximum; inconclusive means response in the unintended direction; inactive means score below 0.9.

target: rat Androgen Receptor (AR), Ar (gene 24208) (UniProt P15207); assay: NVS_NR_rAR: NovaScreen (NVS) Nuclear Receptor Binding Assay for rat Androgen Receptor (AR) (AID 2283366)
Sequence (P15207 whole entry, looked up): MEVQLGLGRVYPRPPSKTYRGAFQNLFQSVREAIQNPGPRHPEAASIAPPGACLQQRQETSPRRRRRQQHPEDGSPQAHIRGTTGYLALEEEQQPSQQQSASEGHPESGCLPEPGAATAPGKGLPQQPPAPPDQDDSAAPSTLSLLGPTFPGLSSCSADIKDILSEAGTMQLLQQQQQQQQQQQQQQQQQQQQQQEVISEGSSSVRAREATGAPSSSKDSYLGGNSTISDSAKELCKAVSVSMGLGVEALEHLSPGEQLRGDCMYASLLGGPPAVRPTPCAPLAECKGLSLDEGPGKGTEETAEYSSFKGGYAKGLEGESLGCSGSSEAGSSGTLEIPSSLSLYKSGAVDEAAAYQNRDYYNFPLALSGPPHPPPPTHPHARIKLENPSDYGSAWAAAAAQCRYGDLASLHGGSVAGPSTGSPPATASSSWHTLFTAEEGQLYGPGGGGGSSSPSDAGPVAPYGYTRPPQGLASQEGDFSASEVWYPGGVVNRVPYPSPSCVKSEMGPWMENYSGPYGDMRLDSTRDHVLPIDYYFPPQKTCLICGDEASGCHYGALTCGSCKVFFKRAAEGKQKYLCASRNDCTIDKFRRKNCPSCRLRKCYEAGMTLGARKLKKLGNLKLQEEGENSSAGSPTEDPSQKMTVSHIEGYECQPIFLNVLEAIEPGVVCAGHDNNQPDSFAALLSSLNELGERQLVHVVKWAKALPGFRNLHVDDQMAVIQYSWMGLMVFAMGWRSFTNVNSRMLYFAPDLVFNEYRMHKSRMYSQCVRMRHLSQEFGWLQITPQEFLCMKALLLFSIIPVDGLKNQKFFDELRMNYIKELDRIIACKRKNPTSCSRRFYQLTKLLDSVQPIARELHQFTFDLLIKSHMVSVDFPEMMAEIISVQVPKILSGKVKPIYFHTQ
In short: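 Actives from a duplicate single-concentration (25 uM) primary run went on to concentration series. Displacement of radioligand was counted by filtration and scintillation, 18 h post-dose, using prostate extracts from testosterone-pretreated rats, with DMSO as baseline.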

Row | Compound | AC50 | outcome
1 | CCN(CC)CCOc1ccc(C(=C(Cl)c2ccccc2)c2ccccc2)cc1 | 2.68 µM (active) [middle of 4 runs] | 
2 | Cc1c(C)c2c(c(C)c1O)CCC(C)(COc1ccc(CC3SC(=O)NC3=O)cc1)O2 (stereo not given) |  | inactive
3 | Cc1ccc(-c2cc(C(F)(F)F)nn2-c2ccc(S(N)(=O)=O)cc2)cc1 |  | inactive
4 | O=C1OC(c2ccc(O)cc2)(c2ccc(O)cc2)c2ccccc21 | 6.69 µM (active) | 

target: guinea pig Sigma Receptor, Non-selective Binding, SIGMAR1 (gene 100135589) (UniProt Q60492); assay: NVS_OR_gSIGMA_NonSelective: NovaScreen (NVS) Nuclear Receptor Binding Assay for guinea pig Sigma Receptor, Non-selective Binding (AID 2283367)
Sequence (Q60492 whole entry, looked up): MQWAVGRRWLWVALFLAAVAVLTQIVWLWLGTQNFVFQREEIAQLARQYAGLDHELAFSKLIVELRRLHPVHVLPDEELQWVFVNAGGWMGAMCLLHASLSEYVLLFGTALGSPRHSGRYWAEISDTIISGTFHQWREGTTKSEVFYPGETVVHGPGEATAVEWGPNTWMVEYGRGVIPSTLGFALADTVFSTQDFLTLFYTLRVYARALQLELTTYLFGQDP
In short: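 Membranes from guinea pig brain incubated with radioligand and test chemical for 1 h, then filtered and scintillation-counted. Duplicate primary testing at 25 uM, with concentration-series follow-up for actives.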

Row | Compound | AC50
5 | CCN(CC)CCOc1ccc(C(=C(Cl)c2ccccc2)c2ccccc2)cc1 | 2.13 µM (active)
6 | Cc1c(C)c2c(c(C)c1O)CCC(C)(COc1ccc(CC3SC(=O)NC3=O)cc1)O2 (stereo not given) | 35 µM (active)
7 | CCCCCCCCCC[N+](C)(C)[O-] | 3.09 µM (active)
8 | CSc1ccc(Oc2ccc(S(N)(=O)=O)cc2CN(C)C)cc1C | 12.8 µM (active)
9 | CCc1nc(N)nc(N)c1-c1ccc(Cl)cc1 | 2.45 µM (active)
10 | COc1ccc(OC(F)(F)F)cc1CN[C@H]1CCCN[C@H]1c1ccccc1 | 15.8 µM (active)

system: guinea pig Dopamine Transporter (DAT), gene 100714898; assay: NVS_TR_gDAT: NovaScreen (NVS) Transporter Assay for guinea pig Dopamine Transporter (DAT) (AID 2283369);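 further: active compounds lower bound radioligand signal relative to DMSO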
In short: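 Guinea pig striatal membranes; radioligand displacement measured by filter-based scintillation counting 2 h after dosing. Initial duplicate screen at 25 uM, then concentration-response up to 50 uM for hits; loss of signal versus DMSO baseline.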

Row | Compound | AC50 | outcome
11 | CCN(CC)CCOc1ccc(C(=C(Cl)c2ccccc2)c2ccccc2)cc1 | 3.83 µM (active) | 
12 | CSc1ccc(Oc2ccc(S(N)(=O)=O)cc2CN(C)C)cc1C | 7.61 µM (active) | 
13 | CCc1nc(N)nc(N)c1-c1ccc(Cl)cc1 | 1.18 µM (active) | 
14 | CCCCC(CC)COP(=O)(OCC(CC)CCCC)OCC(CC)CCCC (stereo not given) |  | inactive
15 | COc1ccc(OC(F)(F)F)cc1CN[C@H]1CCCN[C@H]1c1ccccc1 | 11.9 µM (active) | 

target: Peroxisome proliferator-activated receptor gamma (Homo sapiens) (UniProt P37231); assay: NVS_NR_hPPARg: NovaScreen (NVS) Nuclear Receptor Binding Assay for human Peroxisome Proliferator-activated Receptor gamma (PPARg) (AID 2283370)
Sequence (P37231 whole entry, looked up): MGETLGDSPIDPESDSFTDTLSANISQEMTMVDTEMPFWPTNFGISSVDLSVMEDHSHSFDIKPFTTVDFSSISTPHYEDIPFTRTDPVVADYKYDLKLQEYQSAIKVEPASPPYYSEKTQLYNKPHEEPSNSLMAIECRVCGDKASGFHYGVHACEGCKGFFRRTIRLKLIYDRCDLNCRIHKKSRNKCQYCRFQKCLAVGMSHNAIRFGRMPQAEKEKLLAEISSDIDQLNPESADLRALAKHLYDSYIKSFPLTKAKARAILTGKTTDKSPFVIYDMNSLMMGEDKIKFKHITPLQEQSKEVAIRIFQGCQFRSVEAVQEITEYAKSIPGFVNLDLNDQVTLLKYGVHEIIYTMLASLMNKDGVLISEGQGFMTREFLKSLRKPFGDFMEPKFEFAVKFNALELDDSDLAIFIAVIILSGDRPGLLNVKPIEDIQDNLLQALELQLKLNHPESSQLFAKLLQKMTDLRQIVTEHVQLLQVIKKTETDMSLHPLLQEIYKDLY
In short: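 Cell-free binding to extracted PPARg protein, read by fluorescence polarization 2 h after dosing; loss of signal relative to DMSO baseline marks displacement. Primary screen in duplicate at 25 uM, actives retested in concentration series.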

Row | Compound | AC50 | outcome
16 | CCCCc1nc2cccnc2n1Cc1ccc(-c2ccccc2-c2nnn[nH]2)cc1 | 4.96 µM (active) | 
17 | CCc1nc(N)nc(N)c1-c1ccc(Cl)cc1 |  | inactive
18 | CCCCC(CC)COP(=O)(OCC(CC)CCCC)OCC(CC)CCCC (stereo not given) |  | inactive
19 | S=c1[nH]c2ccccc2s1 |  | inactive
20 | CCCCCCCCCCCCCCOS(=O)(=O)O | 1.78 µM (active) | 
21 | CN(C)C(=O)NC1(c2ccccc2)CCN(CC[C@@]2(c3ccc(F)c(F)c3)CN(C(=O)c3ccccc3)CCO2)CC1 |  | inactive

system: rat Norepinephrine Transporter (NET), gene 83511; assay: NVS_TR_rNET: NovaScreen (NVS) Transporter Assay for rat Norepinephrine Transporter (NET) (AID 2283373)
In short: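 Competitive radioligand displacement at the rat NET using forebrain membrane preparations, 1 h incubation, filter-based scintillation readout. Primary testing in duplicate at a single 25 uM concentration; confirmed actives retested across concentrations.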

Row | Compound | AC50 | outcome
22 | CCN(CC)CCOc1ccc(C(=C(Cl)c2ccccc2)c2ccccc2)cc1 | 10.2 µM (active) | 
23 | CSc1ccc(Oc2ccc(S(N)(=O)=O)cc2CN(C)C)cc1C | 25 µM (active) | 
24 | CCc1nc(N)nc(N)c1-c1ccc(Cl)cc1 | 6.82 µM (active) | 
25 | Cc1cc(Cc2ccc(N)c(C)c2)ccc1N |  | inactive
26 | COc1ccc(OC(F)(F)F)cc1CN[C@H]1CCCN[C@H]1c1ccccc1 | 8.18 µM (active) | 

target: rat Serotonin Transporter (SERT), Slc6a4 (gene 25553) (UniProt P31652); assay: NVS_TR_rSERT: NovaScreen (NVS) Transporter Assay for rat Serotonin Transporter (SERT) (AID 2283375)
Sequence (P31652 whole entry, looked up): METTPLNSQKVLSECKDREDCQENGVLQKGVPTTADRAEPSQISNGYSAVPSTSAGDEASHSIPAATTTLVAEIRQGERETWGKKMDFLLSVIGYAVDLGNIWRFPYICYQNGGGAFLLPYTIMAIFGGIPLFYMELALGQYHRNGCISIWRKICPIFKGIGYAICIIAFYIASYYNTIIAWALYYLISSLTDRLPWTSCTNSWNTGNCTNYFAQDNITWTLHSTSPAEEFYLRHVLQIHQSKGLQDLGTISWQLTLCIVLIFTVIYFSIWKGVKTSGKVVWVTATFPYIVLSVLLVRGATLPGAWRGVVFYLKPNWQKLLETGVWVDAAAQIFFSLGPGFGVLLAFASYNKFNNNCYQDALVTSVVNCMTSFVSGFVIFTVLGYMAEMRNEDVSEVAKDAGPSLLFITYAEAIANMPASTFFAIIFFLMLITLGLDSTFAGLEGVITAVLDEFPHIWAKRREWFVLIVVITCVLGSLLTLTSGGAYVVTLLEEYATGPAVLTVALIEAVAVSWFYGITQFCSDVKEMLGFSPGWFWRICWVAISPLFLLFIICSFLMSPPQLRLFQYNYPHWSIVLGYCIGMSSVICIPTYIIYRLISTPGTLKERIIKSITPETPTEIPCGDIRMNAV
In short: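 Rat forebrain membranes were incubated with test chemical for 1 hour; radioligand binding to SERT was measured by filter-based scintillation counting. Primary screen ran in duplicate at 25 uM, with actives followed up in concentration series; DMSO served as negative control.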

Row | Compound | AC50
27 | CCN(CC)CCOc1ccc(C(=C(Cl)c2ccccc2)c2ccccc2)cc1 | 7.45 µM (active)
28 | CSc1ccc(Oc2ccc(S(N)(=O)=O)cc2CN(C)C)cc1C | 0.00229 µM (active)
29 | CCc1nc(N)nc(N)c1-c1ccc(Cl)cc1 | 9.78 µM (active)
30 | COc1ccc(OC(F)(F)F)cc1CN[C@H]1CCCN[C@H]1c1ccccc1 | 11.7 µM (active)
